# Test results as given in paper PMC7862700, “An all-to-all approach to the identification of sequence-specific readers for epigenetic DNA modifications on cytosine”.
# Experiments:
# Test in all cases: DAPPL (digital affinity profiling via proximity ligation, sequencing); 10 mM Tris-HCl pH 7.5, 50 mM NaCl, 1 mM DTT, 4% glycerol, room temperature, 30 min; GST-TFs on glutathione beads, 16-mer random dsDNA library, 0.1% formaldehyde crosslink after washing; high values mean tight binding
# FLI1 = molecular target: T1, FLI1 (Homo sapiens, UniProt Q01543 1-452); settings: protein: recombinant; tags: N-terminal GST; dsDNA, one strand shown
# T1 sequence: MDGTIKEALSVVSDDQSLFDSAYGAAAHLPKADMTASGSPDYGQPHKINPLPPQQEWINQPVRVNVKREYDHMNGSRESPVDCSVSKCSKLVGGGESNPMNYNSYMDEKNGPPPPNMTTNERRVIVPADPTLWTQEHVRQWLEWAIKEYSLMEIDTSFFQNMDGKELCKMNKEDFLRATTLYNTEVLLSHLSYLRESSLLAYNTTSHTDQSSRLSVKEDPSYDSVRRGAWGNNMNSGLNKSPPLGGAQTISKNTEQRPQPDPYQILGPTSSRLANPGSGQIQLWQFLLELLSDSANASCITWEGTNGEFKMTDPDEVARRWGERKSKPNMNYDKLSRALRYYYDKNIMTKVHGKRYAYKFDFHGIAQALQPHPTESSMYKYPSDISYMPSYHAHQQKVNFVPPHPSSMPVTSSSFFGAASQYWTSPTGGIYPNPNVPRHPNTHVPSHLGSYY
# How it was run: (§1)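 The binding signal reported is, for every hexamer, its read frequency for a factor over its read frequency for the tag-only sample. Reads came from pools of yeast-expressed, GST-fused human transcription factors on glutathione beads, barcoded with DNA and mixed with that sample, which were incubated with 200 nmole of a random double-stranded 16-mer DNA library in Tris/NaCl/DTT/glycerol buffer at room temperature for 30 min. After washing, the pools were crosslinked with 0.1% formaldehyde, proximity-ligated with BsaI/T4 ligase for 1 h at 37 °C, PCR-amplified and sequenced on an Illumina NextSeq500.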
# ELK1 = molecular target: T2, ELK1 (Homo sapiens, UniProt P19419 1-428); settings: protein: recombinant; tags: N-terminal GST; dsDNA, one strand shown
# T2 sequence: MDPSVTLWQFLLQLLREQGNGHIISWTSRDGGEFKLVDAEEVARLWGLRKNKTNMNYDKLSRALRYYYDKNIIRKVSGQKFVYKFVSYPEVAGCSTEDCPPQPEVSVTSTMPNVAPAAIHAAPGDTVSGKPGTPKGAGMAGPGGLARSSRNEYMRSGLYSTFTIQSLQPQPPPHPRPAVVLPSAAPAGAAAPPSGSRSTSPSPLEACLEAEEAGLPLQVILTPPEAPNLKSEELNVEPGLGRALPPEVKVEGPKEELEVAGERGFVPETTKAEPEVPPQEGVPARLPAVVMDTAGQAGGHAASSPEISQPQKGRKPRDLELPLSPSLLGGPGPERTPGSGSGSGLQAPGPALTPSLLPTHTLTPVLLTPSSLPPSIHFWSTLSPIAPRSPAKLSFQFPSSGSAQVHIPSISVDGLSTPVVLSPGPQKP
# How it was run: as §1
# GABPA = molecular target: T3, GABPA (Homo sapiens, UniProt Q06546 1-454); settings: protein: recombinant; tags: N-terminal GST; dsDNA, one strand shown
# T3 sequence: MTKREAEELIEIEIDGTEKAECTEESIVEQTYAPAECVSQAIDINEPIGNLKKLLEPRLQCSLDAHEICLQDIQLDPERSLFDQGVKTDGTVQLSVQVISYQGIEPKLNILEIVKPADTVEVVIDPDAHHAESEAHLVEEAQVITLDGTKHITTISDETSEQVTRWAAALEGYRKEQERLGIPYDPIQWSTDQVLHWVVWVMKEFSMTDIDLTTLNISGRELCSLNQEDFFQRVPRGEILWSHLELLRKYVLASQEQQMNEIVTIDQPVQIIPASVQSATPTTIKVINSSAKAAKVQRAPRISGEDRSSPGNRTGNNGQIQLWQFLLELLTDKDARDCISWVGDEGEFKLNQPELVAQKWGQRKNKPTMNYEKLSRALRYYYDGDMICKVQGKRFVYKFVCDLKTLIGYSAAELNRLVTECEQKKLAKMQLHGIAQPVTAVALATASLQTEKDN
# How it was run: as §1
# ERG = molecular target: T4, ERG (Homo sapiens, UniProt P11308 1-479); settings: protein: recombinant; tags: N-terminal GST; dsDNA, one strand shown
# T4 sequence: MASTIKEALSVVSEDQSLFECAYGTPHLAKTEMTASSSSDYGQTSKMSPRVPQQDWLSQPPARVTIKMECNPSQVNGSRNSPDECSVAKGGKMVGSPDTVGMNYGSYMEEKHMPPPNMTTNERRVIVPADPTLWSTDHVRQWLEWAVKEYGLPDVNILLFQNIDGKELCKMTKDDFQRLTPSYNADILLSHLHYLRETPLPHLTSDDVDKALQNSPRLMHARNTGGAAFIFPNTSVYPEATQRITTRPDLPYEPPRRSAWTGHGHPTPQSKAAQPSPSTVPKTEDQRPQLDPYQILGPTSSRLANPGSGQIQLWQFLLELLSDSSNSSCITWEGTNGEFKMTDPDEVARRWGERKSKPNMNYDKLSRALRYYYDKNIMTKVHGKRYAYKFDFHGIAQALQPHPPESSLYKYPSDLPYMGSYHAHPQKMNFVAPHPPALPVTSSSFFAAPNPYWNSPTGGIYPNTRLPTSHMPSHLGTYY
# How it was run: as §1
# ELF1 = ELF1 (Homo sapiens, UniProt P32519 1-619); settings: protein: recombinant; tags: N-terminal GST; dsDNA, one strand shown
# ELF1, sequence (P32519 whole entry): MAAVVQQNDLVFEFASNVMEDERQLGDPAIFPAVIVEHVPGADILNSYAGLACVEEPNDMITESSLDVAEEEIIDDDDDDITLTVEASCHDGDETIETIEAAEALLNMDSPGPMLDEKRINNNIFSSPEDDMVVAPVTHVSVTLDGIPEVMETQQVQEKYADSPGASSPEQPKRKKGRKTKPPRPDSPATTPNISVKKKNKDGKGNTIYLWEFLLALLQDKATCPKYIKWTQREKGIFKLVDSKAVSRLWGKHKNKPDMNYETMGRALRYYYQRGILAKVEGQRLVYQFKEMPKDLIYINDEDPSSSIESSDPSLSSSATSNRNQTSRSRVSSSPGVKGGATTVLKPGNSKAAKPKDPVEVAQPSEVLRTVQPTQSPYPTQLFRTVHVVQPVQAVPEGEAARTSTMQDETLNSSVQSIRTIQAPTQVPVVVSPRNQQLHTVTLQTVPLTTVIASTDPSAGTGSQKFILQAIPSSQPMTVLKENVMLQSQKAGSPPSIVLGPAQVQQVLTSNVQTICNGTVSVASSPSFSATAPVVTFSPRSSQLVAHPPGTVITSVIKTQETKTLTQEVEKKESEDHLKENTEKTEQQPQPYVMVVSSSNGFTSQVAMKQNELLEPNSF
# How it was run: as §1
# EHF = molecular target: T5, EHF (Homo sapiens, UniProt Q9NZC4 1-300); settings: protein: recombinant; tags: N-terminal GST; dsDNA, one strand shown
# T5 sequence: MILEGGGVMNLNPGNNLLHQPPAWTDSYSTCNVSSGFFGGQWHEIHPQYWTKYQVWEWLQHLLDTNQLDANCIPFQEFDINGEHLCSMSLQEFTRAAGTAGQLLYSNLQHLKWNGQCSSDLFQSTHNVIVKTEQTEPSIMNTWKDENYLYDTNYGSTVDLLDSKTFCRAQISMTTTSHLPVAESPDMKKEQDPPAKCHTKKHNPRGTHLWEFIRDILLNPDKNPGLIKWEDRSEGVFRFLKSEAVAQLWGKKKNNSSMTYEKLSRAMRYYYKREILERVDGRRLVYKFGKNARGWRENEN
# How it was run: as §1
# SPI1 = SPI1 (Homo sapiens, UniProt P17947 1-270); settings: protein: recombinant; tags: N-terminal GST; dsDNA, one strand shown
# How it was run: as §1
# SPIB = SPIB (Homo sapiens, UniProt Q01892 1-262); settings: protein: recombinant; tags: N-terminal GST; dsDNA, one strand shown
# SPIB, sequence (Q01892 whole entry): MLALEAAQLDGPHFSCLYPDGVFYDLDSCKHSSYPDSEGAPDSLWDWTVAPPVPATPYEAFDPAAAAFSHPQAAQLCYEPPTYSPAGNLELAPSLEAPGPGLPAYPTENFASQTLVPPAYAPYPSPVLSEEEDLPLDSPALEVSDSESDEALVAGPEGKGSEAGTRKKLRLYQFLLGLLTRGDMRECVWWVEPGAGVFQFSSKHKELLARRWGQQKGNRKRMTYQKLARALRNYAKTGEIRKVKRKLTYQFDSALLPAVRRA
# How it was run: as §1
# ELK3 = molecular target: T6, ELK3 (Homo sapiens, UniProt P41970 1-407); settings: protein: recombinant; tags: N-terminal GST; dsDNA, one strand shown
# T6 sequence: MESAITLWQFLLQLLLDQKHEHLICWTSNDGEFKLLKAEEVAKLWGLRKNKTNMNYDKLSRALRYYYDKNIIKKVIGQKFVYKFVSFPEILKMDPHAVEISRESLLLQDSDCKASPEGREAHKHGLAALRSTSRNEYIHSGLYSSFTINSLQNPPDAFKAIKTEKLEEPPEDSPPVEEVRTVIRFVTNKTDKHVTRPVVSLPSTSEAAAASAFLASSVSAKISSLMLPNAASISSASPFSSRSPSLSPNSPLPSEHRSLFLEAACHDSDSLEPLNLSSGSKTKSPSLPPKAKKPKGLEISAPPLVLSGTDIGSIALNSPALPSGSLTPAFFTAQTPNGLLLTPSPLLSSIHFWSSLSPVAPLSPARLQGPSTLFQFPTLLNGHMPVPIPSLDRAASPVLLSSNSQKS
# How it was run: as §1
# FEV = molecular target: T7, FEV (Homo sapiens, UniProt Q99581 1-238); settings: protein: recombinant; tags: N-terminal GST; dsDNA, one strand shown
# T7 sequence: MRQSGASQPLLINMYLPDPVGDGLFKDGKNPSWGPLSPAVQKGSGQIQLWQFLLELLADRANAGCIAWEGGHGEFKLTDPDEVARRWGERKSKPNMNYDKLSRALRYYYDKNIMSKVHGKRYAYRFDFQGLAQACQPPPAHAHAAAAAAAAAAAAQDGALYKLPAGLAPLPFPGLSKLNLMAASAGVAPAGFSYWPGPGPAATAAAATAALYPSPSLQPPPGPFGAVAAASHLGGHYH
# How it was run: as §1
# ETV5 = ETV5 (Homo sapiens, UniProt P41161 1-510); settings: protein: recombinant; tags: N-terminal GST; dsDNA, one strand shown
# ETV5, sequence (P41161 whole entry): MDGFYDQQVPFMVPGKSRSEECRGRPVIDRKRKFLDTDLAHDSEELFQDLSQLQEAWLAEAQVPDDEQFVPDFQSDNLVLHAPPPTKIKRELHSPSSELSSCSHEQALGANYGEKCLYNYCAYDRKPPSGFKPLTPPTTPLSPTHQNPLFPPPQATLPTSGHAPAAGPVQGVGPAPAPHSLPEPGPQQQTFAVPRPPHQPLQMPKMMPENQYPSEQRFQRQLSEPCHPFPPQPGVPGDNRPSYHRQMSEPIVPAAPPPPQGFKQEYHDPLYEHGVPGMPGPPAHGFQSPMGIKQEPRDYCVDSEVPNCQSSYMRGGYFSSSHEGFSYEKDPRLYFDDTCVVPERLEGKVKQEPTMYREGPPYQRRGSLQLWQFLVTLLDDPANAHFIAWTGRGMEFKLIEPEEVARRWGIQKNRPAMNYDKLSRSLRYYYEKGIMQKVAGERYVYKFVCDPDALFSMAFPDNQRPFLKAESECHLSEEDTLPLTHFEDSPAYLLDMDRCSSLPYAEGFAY
# How it was run: as §1
# HSF1 = HSF1 (Homo sapiens, UniProt Q00613 1-529); settings: protein: recombinant; tags: N-terminal GST; chain copies: 3; dsDNA, one strand shown
# HSF1, sequence (Q00613 whole entry): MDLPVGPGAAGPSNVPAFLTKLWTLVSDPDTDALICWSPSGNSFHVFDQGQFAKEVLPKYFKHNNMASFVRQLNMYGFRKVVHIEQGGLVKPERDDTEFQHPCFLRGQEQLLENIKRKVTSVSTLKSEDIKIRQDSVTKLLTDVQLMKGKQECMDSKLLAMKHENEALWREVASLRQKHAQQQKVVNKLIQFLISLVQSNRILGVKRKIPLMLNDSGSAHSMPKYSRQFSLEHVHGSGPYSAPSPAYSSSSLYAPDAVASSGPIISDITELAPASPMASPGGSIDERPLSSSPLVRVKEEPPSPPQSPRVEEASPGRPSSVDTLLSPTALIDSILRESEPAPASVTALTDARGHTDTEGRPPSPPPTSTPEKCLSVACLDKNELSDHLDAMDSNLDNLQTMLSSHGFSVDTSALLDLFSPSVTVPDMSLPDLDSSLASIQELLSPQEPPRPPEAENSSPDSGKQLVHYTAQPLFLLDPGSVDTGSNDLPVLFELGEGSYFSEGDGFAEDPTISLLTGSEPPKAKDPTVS
# How it was run: as §1
# SPIC = molecular target: T8, SPIC (Homo sapiens, UniProt Q8N5J4 1-248); settings: protein: recombinant; tags: N-terminal GST; dsDNA, one strand shown
# T8 sequence: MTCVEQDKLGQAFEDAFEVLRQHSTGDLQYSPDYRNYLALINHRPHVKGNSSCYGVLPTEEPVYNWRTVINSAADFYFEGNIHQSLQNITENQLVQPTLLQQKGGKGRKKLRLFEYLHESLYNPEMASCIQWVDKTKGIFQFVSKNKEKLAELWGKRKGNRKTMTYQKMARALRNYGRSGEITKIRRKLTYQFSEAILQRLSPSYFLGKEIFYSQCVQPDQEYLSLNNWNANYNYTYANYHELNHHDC
# How it was run: as §1
# ELF4 = ELF4 (Homo sapiens, UniProt Q99607 1-663); settings: protein: recombinant; tags: N-terminal GST; dsDNA, one strand shown
# ELF4, sequence (Q99607 whole entry): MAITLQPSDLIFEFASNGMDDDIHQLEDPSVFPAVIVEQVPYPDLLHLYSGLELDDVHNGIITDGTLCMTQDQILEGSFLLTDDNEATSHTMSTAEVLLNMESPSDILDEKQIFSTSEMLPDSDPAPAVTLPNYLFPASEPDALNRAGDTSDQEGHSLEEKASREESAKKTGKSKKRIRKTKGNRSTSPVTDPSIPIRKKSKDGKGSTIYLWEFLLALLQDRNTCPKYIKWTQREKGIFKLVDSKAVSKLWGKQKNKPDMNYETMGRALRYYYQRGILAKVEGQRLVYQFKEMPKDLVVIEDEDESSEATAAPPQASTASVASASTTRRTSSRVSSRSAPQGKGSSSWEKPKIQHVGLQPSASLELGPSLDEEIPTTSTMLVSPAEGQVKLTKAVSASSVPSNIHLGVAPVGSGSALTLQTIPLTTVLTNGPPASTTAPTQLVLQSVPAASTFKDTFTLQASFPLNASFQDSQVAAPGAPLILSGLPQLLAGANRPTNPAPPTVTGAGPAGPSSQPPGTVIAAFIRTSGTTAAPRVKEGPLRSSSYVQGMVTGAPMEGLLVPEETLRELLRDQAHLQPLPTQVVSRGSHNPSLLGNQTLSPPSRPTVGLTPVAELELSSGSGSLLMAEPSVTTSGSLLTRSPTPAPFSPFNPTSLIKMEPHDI
# How it was run: as §1
# ELK4 = molecular target: T9, ELK4 (Homo sapiens, UniProt P28324-2 1-405); settings: protein: recombinant; tags: N-terminal GST; dsDNA, one strand shown
# T9 sequence: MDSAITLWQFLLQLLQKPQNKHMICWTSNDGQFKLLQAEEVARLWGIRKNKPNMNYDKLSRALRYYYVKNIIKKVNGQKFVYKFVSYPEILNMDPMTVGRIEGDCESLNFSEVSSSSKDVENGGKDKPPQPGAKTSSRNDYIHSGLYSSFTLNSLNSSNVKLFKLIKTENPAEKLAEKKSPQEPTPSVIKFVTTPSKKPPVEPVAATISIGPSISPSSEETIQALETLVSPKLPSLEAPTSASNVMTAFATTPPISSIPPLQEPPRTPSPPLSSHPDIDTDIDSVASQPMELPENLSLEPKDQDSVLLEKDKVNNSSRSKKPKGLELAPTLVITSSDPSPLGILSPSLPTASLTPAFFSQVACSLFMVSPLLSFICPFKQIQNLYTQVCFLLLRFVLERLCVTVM
# How it was run: as §1
# ETV2 = molecular target: T10, ETV2 (Homo sapiens, UniProt O00321 1-342); settings: protein: recombinant; tags: N-terminal GST; dsDNA, one strand shown
# T10 sequence: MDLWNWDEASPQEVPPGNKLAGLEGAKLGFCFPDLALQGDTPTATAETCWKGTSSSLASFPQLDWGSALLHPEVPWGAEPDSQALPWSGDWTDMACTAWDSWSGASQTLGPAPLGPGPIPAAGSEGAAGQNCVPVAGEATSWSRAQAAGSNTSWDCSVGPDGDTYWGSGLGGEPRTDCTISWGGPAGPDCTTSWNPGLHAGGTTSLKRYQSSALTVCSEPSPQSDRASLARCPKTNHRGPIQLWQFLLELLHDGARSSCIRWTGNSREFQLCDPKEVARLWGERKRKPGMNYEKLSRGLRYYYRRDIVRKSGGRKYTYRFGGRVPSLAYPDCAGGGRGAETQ
# How it was run: as §1
# ELF3 = molecular target: T11, ELF3 (Homo sapiens, UniProt P78545 1-371); settings: protein: recombinant; tags: N-terminal GST; dsDNA, one strand shown
# T11 sequence: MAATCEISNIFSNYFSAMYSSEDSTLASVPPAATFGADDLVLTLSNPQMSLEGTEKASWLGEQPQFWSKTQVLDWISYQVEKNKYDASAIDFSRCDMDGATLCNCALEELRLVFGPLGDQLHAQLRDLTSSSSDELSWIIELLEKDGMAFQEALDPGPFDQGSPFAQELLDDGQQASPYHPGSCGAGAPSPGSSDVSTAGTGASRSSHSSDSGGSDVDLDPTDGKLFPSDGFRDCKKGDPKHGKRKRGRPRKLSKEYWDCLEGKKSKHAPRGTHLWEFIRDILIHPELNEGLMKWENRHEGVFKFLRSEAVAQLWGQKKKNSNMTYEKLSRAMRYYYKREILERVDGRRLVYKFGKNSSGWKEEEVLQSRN
# How it was run: as §1
# CRX = CRX (Homo sapiens, UniProt O43186 1-299); settings: protein: recombinant; tags: N-terminal GST; dsDNA, one strand shown
# CRX, sequence (O43186 whole entry): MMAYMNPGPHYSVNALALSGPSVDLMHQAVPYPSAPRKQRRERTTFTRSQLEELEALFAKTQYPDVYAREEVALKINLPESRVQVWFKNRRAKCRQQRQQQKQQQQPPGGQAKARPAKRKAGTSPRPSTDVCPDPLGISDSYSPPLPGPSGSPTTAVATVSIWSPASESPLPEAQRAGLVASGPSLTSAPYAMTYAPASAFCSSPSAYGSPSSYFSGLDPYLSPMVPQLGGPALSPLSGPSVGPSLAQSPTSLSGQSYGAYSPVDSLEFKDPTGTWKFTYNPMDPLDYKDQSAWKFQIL
# How it was run: as §1
sequence,measurement,setting,value
GTTAAG,binding signal,FLI1,"1.04 fold enrichment (6-mer frequency, TF over GST control)"
same,binding signal,ELK1,"1.12 fold enrichment (6-mer frequency, TF over GST control)"
same,binding signal,GABPA,"1.07 fold enrichment (6-mer frequency, TF over GST control)"
same,binding signal,ERG,"1.05 fold enrichment (6-mer frequency, TF over GST control)"
same,binding signal,ELF1,"1.04 fold enrichment (6-mer frequency, TF over GST control)"
same,binding signal,EHF,"1.01 fold enrichment (6-mer frequency, TF over GST control)"
same,binding signal,SPI1,"1.01 fold enrichment (6-mer frequency, TF over GST control)"
same,binding signal,SPIB,"1.02 fold enrichment (6-mer frequency, TF over GST control)"
same,binding signal,ELK3,"1.05 fold enrichment (6-mer frequency, TF over GST control)"
same,binding signal,FEV,"1.02 fold enrichment (6-mer frequency, TF over GST control)"
same,binding signal,ETV5,"1.03 fold enrichment (6-mer frequency, TF over GST control)"
same,binding signal,HSF1,"1.3 fold enrichment (6-mer frequency, TF over GST control)"
same,binding signal,SPIC,"1.06 fold enrichment (6-mer frequency, TF over GST control)"
same,binding signal,ELF4,"1.1 fold enrichment (6-mer frequency, TF over GST control)"
same,binding signal,ELK4,"1.06 fold enrichment (6-mer frequency, TF over GST control)"
same,binding signal,ETV2,"1.1 fold enrichment (6-mer frequency, TF over GST control)"
same,binding signal,ELF3,"1.06 fold enrichment (6-mer frequency, TF over GST control)"
same,binding signal,CRX,"1.87 fold enrichment (6-mer frequency, TF over GST control)"
